Common to all, as to experiment: NCI-60 one-dose screen, 48 h (100 = growth as untreated, 0 = no growth, -100 = all killed)
Holding throughout (details): 10 µM unless noted

Test [1] concerns NCI-H23 lung.
Test [2] relates to NCI-H226 lung.
Test [3] relates to NCI-H322M lung.
The test system of test [4] is HOP-62 NSCLC.
The test system of test [5] is NCI-H460 lung.
The subject of test [6] is HOP-92 NSCLC.
In test [7] the test system is NCI-H522 lung.
The test system of test [8] is A549/ATCC NSCLC.
Test [9] deals with 786-0 renal.
Test [10] concerns COLO 205 colon.
Test [11] has as its system DU-145 prostate.
Test [12] relates to K-562 leukemia.
Test [13] deals with MALME-3M melanoma.
The test system of test [14] is MDA-MB-231 breast.
Test [15] deals with RXF 393 renal.
Test [16] concerns SF-268 CNS.
The test system of test [17] is SF-295 CNS.
The test system of test [18] is SF-539 CNS.
Test [19] relates to UACC-257 melanoma.
Test [20] relates to M14 melanoma.

The panel holds about 83,000 compounds, 20% with a hit somewhere; the sample as a whole holds those more often.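 The test compound was applied at a single concentration to cells in 96-well plates for 48 hours, and percent growth was recorded.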 Unmarked numbers belong to inactive results. Activity calls are given as the source filed them. Rule for the calls: active = growth percent below 10; inactive = the rest.

In PubChem BioAssay (NCI) one finds growth data, which are given here for seven molecules.

Turning to `CC[C@@H]1C(=O)N(C)c2cnc(Nc3ccc(C(=O)NC4CCC(N5CCN(CC6CC6)CC5)CC4)cc3OC)nc2N1C(C)C` (stereo not given in full), the growth was -1.19% (active) in test [1]; 49.7% in test [2]; 23.3% in test [3]; -29.7% (active) in test [4]; 1.14% (active) in test [5]; 20.7% in [6]. For the same molecule, the growth was -52.8% (active) in [7]; -6.16% (active) in test [8]; -80.2% (active) in test [9]; -61.9% (active) in [10]; 14.6% in [11]; -6.16% (active) in test [12]. The growth in test [13] was -80.6% (active); in test [14] it was 5.19% (active); in test [15] it was -30.4% (active); in test [16], 11.2%; in test [17] it was -36.2% (active); in test [18] it was -85.7% (active). Further, the values for the growth in [19] and in test [20] were -67.3% (active) and -57.7% (active), respectively.

As to `COc1ccc(COc2cc3oc(=O)c4cc(C(C)O)ccc4c3cc2OC)cc1` (stereo not given), the growth in test [1] was 70.8%; in test [2], 55.4%; in test [3], 83.8%; in test [4] it was 36.9%; in test [5], 58.4%; in test [6], 55.2%. The growth was 35.1% in test [7]; 48.6% in [8]; 62.4% in [9]; 49.3% in [10]; 94.9% in test [11]; 20.1% in test [12]. Further, the growth in test [13] is 66.8%; in test [14], 67.2%; in test [15], 47.8%; in test [16] it was 55.8%; in test [17] it was 49%; in [18], 60.7%. The growth was 42.8% in [19] and 57.6% in [20].

Take `C=CC(=O)N1CCC[C@@H](n2nc(-c3ccc(Oc4ccccc4)cc3)c3c(N)ncnc32)C1`: the growth in [1] is 95.3%; in [2] it was 45%; in test [3], -1.22% (active); in test [4], 73.1%; in [5] it was 90%; in test [6] it was 28.3%. For the same molecule, the growth in [7] was 1.41% (active); in test [8], 46.6%; in test [9] it was 30.4%; in [10] it was 61.3%; in [11], 47.9%; in test [12] it was 8.51% (active). Moreover, the growth in test [13] is 86.8%; in test [14], 56.4%; in [15], 11%; in test [16], 42%; in [17], 60.7%; in test [18], 32.9%. Besides, the growth in test [19] was 26.4%; in test [20] it was 41.9%.

`Cc1[nH]n(C(N)=S)c(=O)c1N=Nc1ccc(S(=O)(=O)Nc2ccncn2)cc1`: the growth is 102% in test [1]; 93.4% in test [2]; 128% in test [3]; 103% in test [4]; 100% in test [5]; 16.4% in [6]. Further, the growth was 99.7% in test [7]; 101% in [8]; 103% in test [9]; 112% in test [10]; 83.7% in [11]; 103% in test [12]. In addition, the growth in test [13] is 137%; in [14] it was 84.7%; in test [15], 108%; in test [16] it was 85%; in [17], 125%; in test [18], 99.2%. The figures for the growth in [19] and in test [20] were 117% and 106%, respectively.

As for `COc1ccc(Br)cc1NC(=O)Nc1cccc2c1ccn2Cc1ccnc(N)c1`, the growth in test [1] was 55.1%; in [2], 22.2%; in test [3] it was 32.7%; in test [4] it was -44.7% (active); in [5], 14.6%; in test [6] it was -7.4% (active). Further, the growth was -50.9% (active) in test [7]; 18.9% in [8]; 31.2% in test [9]; -57.5% (active) in [10]; 58.7% in test [11]; 4.41% (active) in test [12]. The growth in test [13] was 42.1%; in [14] it was -2.75% (active); in test [15], 16.3%; in test [16] it was 47.5%; in [17] it was -6.47% (active); in test [18] it was 27.5%. For the same molecule, the growth in test [19] is 32.5%; in test [20], -30.2% (active).

For `COc1cc(N2CCC(N3CCN(C)CC3)CC2)ccc1Nc1ncnc(Nc2ccccc2S(=O)(=O)C(C)C)n1`, the growth in test [1] is 102%; in test [2], 109%; in test [3], 109%; in [4] it was 86.7%; in [5], 102%; in [6], 105%. The growth in test [7] was 80.5%; in [8], 104%; in [9], 99.7%; in test [10] it was 99%; in test [11], 100%; in [12] it was 94%. In addition, the growth in [13] is 106%; in test [14], 95.9%; in test [15], 133%; in test [16] it was 100%; in test [17], 104%; in [18] it was 100%. The growth is 108% in test [19] and 93.3% in test [20].

Consider `Cn1ccnc1C(=O)/C=C/c1ccc(CC(=O)Nc2ccc(S(F)(F)(F)(F)F)cc2)cc1`, for which the growth is -12.7% (active) in test [1]; -15.3% (active) in test [2]; -5.16% (active) in [3]; -73% (active) in test [4]; -37.9% (active) in test [5]; 5.09% (active) in test [6]. Besides, the growth is -51.1% (active) in [7]; -33.7% (active) in [8]; -82.7% (active) in [9]; -55.2% (active) in test [10]; 8.82% (active) in test [11]; 0.513% (active) in test [12]. In addition, the growth in test [13] was 51.4%; in [14] it was -2.8% (active); in test [15] it was -70.6% (active); in test [16], 7.07% (active); in test [17], -6.63% (active); in test [18], -84.7% (active). Further, the growth in [19] was 54.6%; in [20], -27.4% (active).
